Hit rate of the full screen: of about 47,000 compounds, about 2,800 (6%) were called active. Cut-off read from the data, not from the text of the source: active = z-score above about 3 (passing the limit was not always enough); inactive = the rest. Only a selection was taken, and actives are over-represented in it overall.
What follows are compounds tested against Endoribonuclease Dicer (Homo sapiens) (UniProt Q9UPY3) (assay: Dicer cleavage of pre-miR-21 blockers – biochemical, cat-ELCCA, chemiluminescence, primary screen (AID 1347074;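 note: plate controls were vehicle for no effect and no enzyme for full effect; higher signal means more uncleaved substrate so more Dicer inhibition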)). Details: cat-ELCCA pre-miR-21 Dicer processing, at 25 µM, active compounds read high.
Chain of Endoribonuclease Dicer (Homo sapiens) (Q9UPY3 whole entry, looked up): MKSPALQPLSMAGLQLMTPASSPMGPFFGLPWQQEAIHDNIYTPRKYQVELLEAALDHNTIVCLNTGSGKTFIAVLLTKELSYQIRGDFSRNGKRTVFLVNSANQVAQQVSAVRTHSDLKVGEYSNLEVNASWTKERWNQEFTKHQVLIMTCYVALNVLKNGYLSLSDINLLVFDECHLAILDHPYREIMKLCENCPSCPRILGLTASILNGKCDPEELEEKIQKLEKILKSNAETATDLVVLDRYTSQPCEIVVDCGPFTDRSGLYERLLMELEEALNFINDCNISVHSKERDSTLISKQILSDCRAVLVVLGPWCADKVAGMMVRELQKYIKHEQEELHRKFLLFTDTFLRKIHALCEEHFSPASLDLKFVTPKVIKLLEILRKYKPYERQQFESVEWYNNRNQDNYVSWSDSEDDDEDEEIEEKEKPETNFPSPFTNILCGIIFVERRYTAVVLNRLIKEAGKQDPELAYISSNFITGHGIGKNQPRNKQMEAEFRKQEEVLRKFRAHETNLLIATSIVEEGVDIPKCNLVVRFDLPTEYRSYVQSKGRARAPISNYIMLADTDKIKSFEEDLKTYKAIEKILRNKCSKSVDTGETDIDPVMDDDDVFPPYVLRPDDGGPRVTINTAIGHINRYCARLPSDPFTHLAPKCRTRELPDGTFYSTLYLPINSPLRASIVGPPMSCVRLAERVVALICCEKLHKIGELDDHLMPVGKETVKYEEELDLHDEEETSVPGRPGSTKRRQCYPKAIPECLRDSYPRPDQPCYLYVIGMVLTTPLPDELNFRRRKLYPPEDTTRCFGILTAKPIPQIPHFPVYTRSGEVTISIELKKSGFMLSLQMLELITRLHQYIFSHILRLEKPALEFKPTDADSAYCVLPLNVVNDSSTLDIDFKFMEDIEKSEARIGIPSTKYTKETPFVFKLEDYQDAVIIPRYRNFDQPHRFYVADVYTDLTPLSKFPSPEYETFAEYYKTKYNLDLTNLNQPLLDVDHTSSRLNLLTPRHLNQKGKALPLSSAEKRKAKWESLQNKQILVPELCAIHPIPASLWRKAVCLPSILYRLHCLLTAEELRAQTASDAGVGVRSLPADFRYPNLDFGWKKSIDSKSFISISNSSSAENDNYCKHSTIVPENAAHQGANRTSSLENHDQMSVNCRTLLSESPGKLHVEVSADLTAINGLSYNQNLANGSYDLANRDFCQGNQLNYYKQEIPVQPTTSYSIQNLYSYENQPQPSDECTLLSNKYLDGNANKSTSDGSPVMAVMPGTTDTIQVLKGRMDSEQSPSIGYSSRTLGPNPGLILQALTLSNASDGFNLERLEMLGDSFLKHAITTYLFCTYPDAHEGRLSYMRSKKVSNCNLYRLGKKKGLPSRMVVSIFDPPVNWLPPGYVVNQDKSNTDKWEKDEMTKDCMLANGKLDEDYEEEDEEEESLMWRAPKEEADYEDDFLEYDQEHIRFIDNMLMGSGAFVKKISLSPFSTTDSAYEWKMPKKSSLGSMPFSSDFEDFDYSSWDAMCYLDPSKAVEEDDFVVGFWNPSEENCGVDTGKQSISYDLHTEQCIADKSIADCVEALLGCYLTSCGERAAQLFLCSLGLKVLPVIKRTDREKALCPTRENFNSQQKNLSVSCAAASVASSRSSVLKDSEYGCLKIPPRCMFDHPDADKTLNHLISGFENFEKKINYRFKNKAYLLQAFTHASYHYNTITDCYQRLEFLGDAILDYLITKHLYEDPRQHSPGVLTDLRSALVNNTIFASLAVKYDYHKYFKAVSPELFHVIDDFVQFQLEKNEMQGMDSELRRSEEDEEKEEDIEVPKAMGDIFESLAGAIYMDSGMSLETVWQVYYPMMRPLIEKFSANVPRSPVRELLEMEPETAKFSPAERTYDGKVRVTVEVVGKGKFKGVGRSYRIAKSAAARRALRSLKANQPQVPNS

Row | Compound | z-score
1 | Nc1nc(/C=C/c2ccc(O)cc2)nc(-c2ccccc2O)n1 | 5.62 (active)
2 | NNC(=O)c1cnn(-c2ccccc2)c1C(F)(F)F | -1.32 (inactive)
3 | Cc1ccc2nc(-c3cccnc3)[nH]c2c1 | -0.74 (inactive)
4 | CCOC(=O)/C(C#N)=C/N=C(N/N=C(\C)c1cc2ccccc2o1)SC | -2.01 (inactive)
5 | COc1cccc(OC)c1C(=O)NC(=O)Nc1c(C)cc(Br)cc1C | -0.89 (inactive)
6 | COc1ccc(Cl)cc1NC(=O)CSc1nc2ncccc2[nH]1 | 3.45 (active)
7 | O=C(Nc1ccc2oc(-c3ccncc3)nc2c1)c1sc2ccccc2c1Cl | 0.13 (inactive)
8 | O=C(Nc1cc(Cl)cc(Cl)c1)Nc1cnccc1C(F)(F)F | 0.4 (inactive)
9 | COc1ccc(Cc2nc3c4c5c(sc4ncn3n2)CCCC5)cc1OC | 0.1 (inactive)
10 | CC(=O)/C(=C\N=S(C)(=O)c1ccc(C)cc1)S(=O)(=O)c1ccc(Cl)cc1 (stereo not given) | -3.56 (inactive)
11 | FC(F)(F)c1cc(Cl)c2ncc(-c3ccc(Cl)c(Cl)c3)nc2c1 | 1.2 (inactive)
12 | COc1ccc(-c2cc(C(F)(F)F)n3ncnc3n2)cc1OC | 4.99 (active)
13 | O=C(Nc1ccc(F)cc1)Nc1nnc(C2CC2)s1 | 0.03 (inactive)
14 | CCOc1nc(-c2ccc(C)cc2)ccc1-c1noc(C)n1 | 0.71 (inactive)
15 | CN(C)c1ccc(C2/C(=C(/O)c3ccccc3)C(=O)C(=O)N2CCO)cc1 (stereo not given) | -1.23 (inactive)
16 | O=C(Cn1nc(C(F)(F)F)c2c1CCCC2)Nc1ccc(Cl)cc1 | 1.11 (inactive)
17 | CCCc1cc(=O)n2[nH]c(SCc3ccccc3)nc2n1 | 0.14 (inactive)
18 | COc1ccc2cc(S(=O)(=O)N3CCN(C(c4ccccc4)c4ccccc4)CC3)ccc2c1 | 0.57 (inactive)
19 | CC(C)(C)OC(=O)NCC(=O)OCc1ccc(CC(=O)O)cc1 | 3.04 (active)
20 | COc1ccc(OCC(O)CN2CCC(C)CC2)cc1 (stereo not given) | -0.23 (inactive)
21 | CCOC(=O)C1=C(N)Oc2c(Br)cc(Cl)cc2C1C(C#N)C(=O)OCC (stereo not given) | 2.22 (inactive)
22 | c1ccc(-c2cc(-c3ccccc3)[nH]n2)cc1 | 0.74 (inactive)
23 | CC(CC(=O)O)Oc1ccc(Cl)cc1[N+](=O)[O-] (stereo not given) | -0.09 (inactive)
24 | CCN1C(=O)C2(/C(=C(/O)c3ccc(C)c(F)c3)C(=O)C(=O)N2CCCOC)c2ccccc21 (stereo not given) | -0.56 (inactive)
25 | CC(C)c1nnc(NC(=O)Cn2c(=O)sc3ccccc32)s1 | 0.59 (inactive)

Row | Compound | z-score
26 | Cc1cc(Br)ccc1Nc1ncnc(N)n1 | 0.67 (inactive)
27 | S=c1nn[nH]n1-c1ccc(Cl)cc1Cl | -0.38 (inactive)
28 | c1cc(CNCc2ccc3c(c2)OCO3)ccn1 | 3.21 (active)
29 | NC(=O)CN1C(=O)C(O)(CC(=O)c2ccc3c(c2)CCCC3)c2ccccc21 (stereo not given) | -1.03 (inactive)
30 | Cc1cc(C(C)(C)C)ccc1NC(=O)COCC(=O)O | 1.34 (inactive)
31 | COC(=O)c1ccc(/C=C/c2nc3cc(C)c(C)cc3o2)cc1 | -0.26 (inactive)
32 | Nc1c(C(=O)c2ccc(Cl)cc2)sc2nc(-c3cccs3)cc(C(F)(F)F)c12 | 4.28 (active)
33 | Cc1sc2nc3n(c(=O)c2c1C)N=C(c1cccs1)CS3 | 1.1 (inactive)
34 | CC(C)(C)c1ccc(-c2cc(NC(=O)c3ccc(Cl)cc3)n[nH]2)cc1 | 1.49 (inactive)
35 | CCc1ccc(S(=O)(=O)Nc2cc(Cl)c3oc(=O)sc3c2)cc1 | 14.8 (active)
36 | CCCC1=NN(c2ccc(S(N)(=O)=O)cc2)C(=O)C1 | -4.3 (inactive)
37 | COc1cc(CN(Cc2ccccc2)C(=S)Nc2c(C)cccc2C)cc(OC)c1OC | 1.24 (inactive)
38 | CCn1nc(C)cc1-c1n[nH]c(=S)n1-c1ccccc1 | -0.98 (inactive)
39 | Cc1cn(C(=O)Nc2ccccc2)nc1-c1cccs1 | 1.17 (inactive)
40 | Cc1ccc(S(=O)(=O)Nc2cc(C)cc(C)c2)cc1 | 2.36 (inactive)
41 | O=C1CC(c2ccccc2)CC2=C1C(c1cccc(Cl)c1)Nc1ccccc1N2 (stereo not given) | 1.52 (inactive)
42 | Cc1cc(C)c2c(N)c(C(=O)NNC(=S)Nc3ccccc3)sc2n1 | 5.62 (active)
43 | CSc1scc(NC(=O)Nc2cc(Cl)cc(Cl)c2)c1S(=O)(=O)C(C)C | 30.2 (active)
44 | COc1ccc(C2=Nc3ccccc3SC(c3ccc(OC)c(O)c3)C2)c(O)c1 (stereo not given) | -0.56 (inactive)
45 | CC(C)Oc1ccc(C2N3CC4(C)CN2CC(C)(C3)C4)cc1 (stereo not given) | 2.35 (inactive)
46 | COc1ccc2cccc(OC)c2n1 | -1.05 (inactive)
47 | CC1=C(C(N)=O)C(c2ccc(F)cc2)n2nnnc2N1 (stereo not given) | -0.27 (inactive)
48 | CCOC(=O)c1sc2ccccc2c1N | 0.22 (inactive)
49 | CCn1c(CN2C(=O)CSc3ccccc32)n[nH]c1=S | 0.75 (inactive)
50 | CN(C)c1ccc(NC(=O)C(=O)NCCO)cc1 | 3.85 (active)

Row | Compound | z-score
51 | Cc1ccnc(NC(c2ccc(O)cc2)c2ccc3ccc(C)nc3c2O)c1 (stereo not given) | 4.59 (active)
52 | CC1(C)CC(=O)C=C(Nc2cc(-c3ccc(Cl)cc3)[nH]n2)C1 | 2.1 (inactive)
53 | CC1(C)Cc2c(sc3ncn4nc(-c5ccco5)nc4c23)C(C)(C)N1 | 0.09 (inactive)
54 | COc1cc(OC)cc(-c2nc3n(n2)C(c2ccc(OC)c(OC)c2)C2=C(CC(C)(C)CC2=O)N3)c1 (stereo not given) | 0.99 (inactive)
55 | C=CCn1c(SCc2nnc(SCC(=O)c3ccc(Cl)cc3)o2)nnc1-c1ccccc1 | 1.72 (inactive)
56 | O=C1CC(c2ccc(F)cc2)Cc2nc3nc(C(F)(F)F)nn3cc21 (stereo not given) | -0.42 (inactive)
57 | COc1cccc(N2C(=O)C3ON(c4ccccc4)C(c4ccco4)C3C2=O)c1 (stereo not given) | 1.03 (inactive)
58 | NC(=O)c1c(NC(=O)c2sc3cc(Cl)ccc3c2Cl)sc2c1CCC2 | 0.57 (inactive)
59 | Cc1cccc(NC(c2ccc3c(c2)OCO3)c2ccc3ccc(C)nc3c2O)n1 (stereo not given) | 1.45 (inactive)
60 | O=C(/C(=N\N=C\c1ccc2c(c1)OCO2)c1ccccc1)c1ccccc1 | -1.69 (inactive)
61 | NC1=NC(c2cc(F)cc(F)c2)n2c(nc3ccccc32)N1 (stereo not given) | -1.88 (inactive)
62 | O=[N+]([O-])c1ccc(S(=O)(=O)c2ccccc2)cc1OS(=O)(=O)c1ccc(Cl)cc1 | 0.46 (inactive)
63 | Cc1ccc(-c2nnc(Nc3ccccc3)c3ccccc23)cc1S(=O)(=O)NCCO | 0.4 (inactive)
64 | COCCOC(=O)c1c(C)oc2ccc(NS(=O)(=O)c3ccc(Cl)cc3)cc12 | -0.11 (inactive)
65 | Cc1ccc(Sc2nc3ccc(Cl)cc3s2)cc1 | -1.81 (inactive)
66 | Cc1cccc(Nc2nc(-c3ccccc3)cs2)n1 | 3.09 (active)
67 | COc1nc(NC(C)(C)C)nc(Oc2ccc(=O)[nH]n2)n1 | -0.91 (inactive)
68 | O=S(=O)(c1cccc(-c2cn3cccnc3n2)c1)N1CCCC1 | 0.36 (inactive)
69 | CCC(CC)NC(=O)C1c2ccccc2Oc2ccccc21 | 6.16 (active)
70 | C#CC1(NS(=O)(=O)c2ccc(Sc3ccccc3)c([N+](=O)[O-])c2)CCCCC1 | -0.19 (inactive)
71 | COc1ccc(-c2noc(-c3ccc(Cl)cc3)n2)cc1OC1CCCC1 | -0.55 (inactive)
72 | CCOC(=O)C(NC(=O)c1ccccc1)(OC(C)C)C(F)(F)F (stereo not given) | 0.49 (inactive)
73 | CCN(CC)c1ccc(C2Nc3ccccc3-c3cc(C)nn32)c(O)c1 (stereo not given) | 0.47 (inactive)
74 | Cc1ccc(S(=O)(=O)Nc2cccc(-c3cn4ccccc4n3)c2)cc1C | 5.71 (active)
75 | C/C(=N\OC(=O)c1ccc(Cl)cc1)c1nnn(-c2cc(C(F)(F)F)cc(C(F)(F)F)c2)c1C | 0.47 (inactive)

Row | Compound | z-score
76 | CCc1[nH]nc2c1C(c1ccc(OC)c(OC)c1)C(C#N)=C(N)O2 (stereo not given) | -3.59 (inactive)
77 | Cc1ccc(N=C2SC3(CC3)C(=O)N2c2ccc(C)cc2)cc1 | 0.49 (inactive)
78 | O=C(O)c1ccccc1/C=N/Nc1cc(Cl)ccc1Cl | 5.07 (active)
79 | CCn1c(=O)c2c(n3c(SCC(N)=O)nnc13)-c1ccccc1CC21CCCCC1 | 5.92 (active)
80 | CCOC(=O)c1ccc(NC(=S)N(Cc2ccccc2)C(C)C)cc1 | -0.22 (inactive)
81 | Cc1nc2ccccc2c2c1C(=O)N(c1ccc(C(=O)OCC(=O)c3ccccc3)cc1)C2=O | 0.06 (inactive)
82 | CC1=C(C(=O)OCc2ccccc2)C(c2ccc3c(c2)OCO3)C2=C(CC(c3cccs3)CC2=O)N1 (stereo not given) | 3.65 (active)
83 | CCN(C(=S)Nc1c(C)cccc1C)c1ccccc1 | 3.03 (active)
84 | Nc1c(C(=O)NNC(=S)Nc2ccccc2)cnn1-c1ccccc1 | 3.4 (active)
85 | COc1ccc(-c2csc3nc(-c4ccccc4F)oc(=O)c23)cc1OC | 0.98 (inactive)
86 | O=[N+]([O-])c1cc(Br)cnc1Sc1n[nH]c(-c2cccs2)n1 | -0.81 (inactive)
87 | O=C1c2oc3ccccc3c(=O)c2C(c2ccccc2F)N1c1nncs1 (stereo not given) | -0.05 (inactive)
88 | O=c1oc2ccccc2c2c1ncn2CCCN1CCOCC1 | 0.33 (inactive)
89 | COc1ccccc1N1CCN(S(=O)(=O)c2ccc(Br)cc2)CC1 | 1.29 (inactive)
90 | Cc1ccc(NC(=O)C/C(N)=N/O)cc1Cl | 1.48 (inactive)
91 | CC1=C(C(=O)OCc2ccccc2)C(c2ccc(O)cc2)C2=C(CCCC2=O)N1 (stereo not given) | 0.01 (inactive)
92 | COc1ccc(C2CC(=O)C3=C(C2)Nc2ccccc2NC3c2cc(F)ccc2F)cc1 (stereo not given) | 3.99 (active)
93 | COC(=O)c1ccc(S(=O)(=O)NCc2ccccc2)n1C | 1.21 (inactive)
94 | CCOc1cc(C)c(S(=O)(=O)NCc2ccccn2)cc1C | 0.63 (inactive)
95 | CCCCCCCCc1ccc(C(=O)O)cc1 | -0.9 (inactive)
96 | CCCCOC(C)n1cc(Br)c(=O)[nH]c1=O (stereo not given) | 0.67 (inactive)
97 | CCCC1c2ccsc2CCN1C(=S)Nc1ccccc1C(=O)OC (stereo not given) | -0.25 (inactive)
98 | C=CCOc1ccc2c(=O)c(Oc3cc(C)ccc3C)coc2c1 | 1.12 (inactive)
99 | CC(C)Cn1c(C2CC(=O)N(c3ccccc3)C2)nc2ccccc21 (stereo not given) | 5.98 (active)
100 | Nc1cccc(-c2cc(-c3ccccc3)nc(-c3cccc(N)c3)n2)c1 | 8.06 (active)

Source: PubChem BioAssay AID1347074 (Center for Chemical Genomics, University of Michigan, 2019)
